# Only some compounds are listed: those with a hit (about 6.7% of all), similar ones and a draw of the others.
# T cruzi growth-1: blocks T. cruzi growth in NIH3T3 culture; inhibition, % at 8.34 µM; 5.9% of 77,000 active; AID 624255; T. cruzi beta-gal in NIH3T3, GalScreen luminescence, 90 h;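 active = mean inhibition above about 93%, with at least 55% of replicates each passing it, limit read from the data, passing the limit was not always enough; inconclusive = only one of those two conditions holds; inactive = neither condition holds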
# Pf Dd2 inh: blocks growth of Plasmodium falciparum Dd2 parasites; activity change, % at 10 µM; P. falciparum Dd2 growth, SYBR Green, 72 h; hits give low values; AID 1159554; 2.3% of 94,000 active; in the data active = activity change below about -80%; inconclusive = no clear call, values can overlap the other calls
# C diff growth: blocks growth of Clostridium difficile. Clostridium difficile clinical isolate growth, OD600, 24 h; hits give low values. growth activity, negative = inhibition, % at 16 µg/mL (by protocol). 0.25% of 86,000 active. AID 1259249;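 active = mean growth activity at or below -80% and every replicate also at or below -80%; inconclusive = mean at or below -80% but some replicate above -80%; inactive = mean growth activity above -80%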;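 also: 0% = DMSO wells and -100% = levofloxacin 16 µg/mL wells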
# T cruzi growth-2: inhibitors of T. cruzi proliferation; shares compounds with T cruzi growth-1; 72% of 5,600 active; inhibition, % at 8.35 µM; T. cruzi beta-gal in NIH3T3, GalScreen luminescence, 90 h;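 active = mean replicate inhibition above about 95% and at least 55% of replicates individually reaching it, limit read from the data; inconclusive = only one of the two criteria is met; inactive = neither criterion is met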
# T cruzi growth-3: inhibitors of T. cruzi proliferation. shares compounds with T cruzi growth-1. T. cruzi beta-gal in NIH3T3, GalScreen luminescence, 90 h. inhibition, % at 2.09 µM. 21% of 5,600 active;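 active = mean inhibition above about 95%, with at least 55% of replicates also reaching it, limit read from the data; inconclusive = meets just one of the two conditions; inactive = meets neither condition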;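 also: plate controls were neutral control median for no effect and positive control median for full effect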
# 3T3 cytotox: cytotoxicity in mouse NIH/3T3 fibroblasts; shares compounds with T cruzi growth-1; NIH/3T3 viability, CellTiter-Glo ATP luminescence, 90 h; cytotoxicity (signal decrease), % at 8.35 µM; 14% of 5,600 active;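 active = mean signal decrease across replicates above about 35% based on untreated-well scatter, with enough replicates individually passing, limit read from the data; inconclusive = no rule stated though some were filed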;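 also: 0% = median of neutral control wells and 100% = median of positive control wells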
# NIH3T3 tox 2: NIH/3T3 (mouse) viability loss | inhibition, % at 24.9 µM | AID 651744 | 56% of 5,600 active | shares compounds with T cruzi growth-1 | NIH/3T3 viability, CellTiter-Glo ATP luminescence, 90 h;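 active = mean loss of cell viability signal at or above a set limit, and enough replicates individually reaching it; inconclusive = meets only the mean limit or only the replicate share; inactive = meets neither condition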;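 also: 0% = median of neutral control wells and 100% = median of positive control wells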
# * marks the source's active call; other numbers are inactive results; ? = inconclusive; nt = no result shown.
SMILES,T cruzi growth-1,Pf Dd2 inh,C diff growth,T cruzi growth-2,T cruzi growth-3,3T3 cytotox,NIH3T3 tox 2
CN1C(=O)c2cc(NS(=O)(=O)c3cccc(F)c3)ccc2OC[C@@H]2O[C@H](CC(=O)NCCN3CCCCC3)CC[C@@H]21,97*,-13,nt,85,88,-30,-4
C[C@@H]1CCCCO[C@H](CN(C)C(=O)Nc2ccccc2)[C@@H](C)CN([C@H](C)CO)C(=O)c2cc(NC(=O)Cc3ccccc3)ccc2O1,-7,-12,nt,nt,nt,nt,nt
COc1ccc2c3c([nH]c2c1)[C@H](CO)N(Cc1ccncc1)CC31CN(C(=O)c2cccnc2)C1,nt,31,13,nt,nt,nt,nt
COc1ccccc1CNC(=O)C[C@H]1C[C@@H]2c3cc(NS(=O)(=O)c4ccc(F)cc4)ccc3O[C@@H]2[C@H](CO)O1,78,-1,-4,nt,nt,nt,nt
C[C@H]1CN([C@@H](C)CO)C(=O)c2cc(C#Cc3cccc(F)c3)cnc2O[C@H]1CN(C)C(=O)C1CCC1,-227,-48,4,nt,nt,nt,nt
C/C=C/c1ccc2c(c1)O[C@@H](CN(C)Cc1cccnc1)[C@H](C)CN([C@H](C)CO)S2(=O)=O,107*,-38,-5,92,64,52*,65*
COc1ccc(C#Cc2ccc3c(c2)[C@H]2[C@H](CCN2C(=O)C2CC2)[C@H](CO)N3)cc1,104*,-46,-11,110*,67,0,41*
COc1ccc(NC(=O)N(C)C[C@@H]2OCCCC[C@@H](C)Oc3ccc(NS(=O)(=O)c4c(C)noc4C)cc3C(=O)N([C@H](C)CO)C[C@H]2C)cc1,17,-44,nt,nt,nt,nt,nt
N#C[C@@H]1[C@H](c2ccc(-c3cccc(F)c3)cc2)[C@H](CO)N1S(=O)(=O)c1cccc(F)c1,102*,-17,11,107*,89,10,54*
O=C(Cc1ccccc1)N1CC[C@@H]2[C@@H](CO)Nc3ccc(-c4ccccc4F)cc3[C@@H]21,88,25,-1,nt,nt,nt,nt
COc1ccc(S(=O)(=O)N2[C@@H]3CNC[C@H]2C3c2ccc(-c3cccc(C)c3)cc2)cc1 (some centres undefined),nt,3,41,nt,nt,nt,nt
C[C@@H]1CCCCO[C@@H](CN(C)S(=O)(=O)c2cccs2)[C@@H](C)CN([C@@H](C)CO)C(=O)c2cc(NC(=O)Nc3ccc4c(c3)OCO4)ccc2O1,41,-67,8,nt,nt,nt,nt
COc1ccc2c3c([nH]c2c1)[C@H](CO)N(C(=O)c1ccccc1)CC31CCN(C(=O)Nc2cccc(F)c2)CC1,nt,-78,-13,nt,nt,nt,nt
C[C@@H]1CN([C@H](C)CO)S(=O)(=O)c2ccc(-c3cccc(F)c3)cc2O[C@@H]1CN(C)S(=O)(=O)c1ccc(F)cc1,98*,0,3,100*,89,47*,47*
COc1ccc(NC(=O)Nc2ccc3c(c2)C(=O)N([C@H](C)CO)C[C@H](C)[C@@H](CN(C)Cc2ccccc2)O3)cc1,-9,24,-3,nt,nt,nt,nt
O=C(c1ccncc1)N1CC(=O)N2[C@@H](CO)[C@H](c3ccc(-c4ccccc4F)cc3)[C@@H]2C1,nt,-17,3,nt,nt,nt,nt
C[C@@H]1CN([C@@H](C)CO)C(=O)c2cc(NS(=O)(=O)c3ccc(Cl)cc3)ccc2O[C@@H](C)CCCCO[C@@H]1CN(C)S(=O)(=O)c1ccc(Cl)cc1,98*,-71,8,101*,114*,-28,14
COCC(=O)N1C[C@H](C)[C@@H](OC)CN(C)C(=O)c2ccc(NC(=O)NC(C)C)cc2OC[C@@H]1C,nt,-1,1,nt,nt,nt,nt
C[C@@H]1CCCCO[C@@H](CN(C)C)[C@H](C)CN([C@@H](C)CO)C(=O)c2cc(N(C)C)ccc2O1,nt,nt,-2,nt,nt,nt,nt
Cc1ccc(-c2ccc3c(c2)O[C@H](CN(C)Cc2cccnc2)[C@@H](C)CN([C@@H](C)CO)S3(=O)=O)cc1,119*,-83*,-3,106*,97*,50*,105*
C[C@@H]1CCCCO[C@H](CN(C)C(=O)Nc2ccc(C(F)(F)F)cc2)[C@H](C)CN([C@H](C)CO)C(=O)c2cc(NC(=O)Cc3ccccc3)ccc2O1,?,-86*,6,109*,107*,14,56*

# Source: PubChem BioAssay (Broad Institute)
